# Screening results: PubChem BioAssay, several laboratories
# NPR2 activator – GC-B (human) receptor activation. P20594. HEK293-GC-B cells, CNP EC30, cGMP TR-FRET; 0% at EC30 CNP, 100% saturating CNP. activation, % at 10 µM. 370,000 compounds, 0.11% hits;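 active = activation at 10 µM reaching about 35% in either raw or pattern-adjusted values, limit read from the data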
# NPR1 activator – GC-A (human) enzyme activation. HEK293 GC-A cells, cGMP TR-FRET, EC30 ANP; 0% at EC30 ANP, 100% saturating ANP. activation, % at 10 µM. 370,000 compounds, 0.14% hits. AID 1671463; in the data active = activation above about 40%
# TLR4 MyD88 comp – inhibitors of human TLR4-MyD88 binding | AID 861 | HeLa CL3-4 TLR4/MyD88 BLA complementation, FRET ratio | O00206+Q99836 | 200,000 compounds, 0.18% hits | inhibition, % at 8.4 µM; in the data active = inhibition above about 25%;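 note: 0% = vehicle and 100% = reference inhibitor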
# Neddyl block – inhibitors of human cullin neddylation | TR-FRET cullin neddylation, biochemical | inhibition, % at 25 µM | 360,000 compounds, 0.58% hits | AID 651699 | P61081+Q13564; in the data active = inhibition above about 36%
# TLR9-MyD88 block – inhibitors of human TLR9-MyD88 binding | Q9NR96+Q99836 | CHO BLA complementation TLR9-MyD88, CCF4 FRET ratio | inhibition, % at 4.98 µM | 340,000 compounds, 0.21% hits | AID 504734;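 active = inhibition above the mean over all tested compounds plus 3 SD, cut at about 21% in these data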;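 note: 0% = DMSO only wells and 100% = clavulanate BLA inhibitor control wells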
# NOD2-RIPK2 inh – NOD2-RIPK2 protein interaction inhibition. 360,000 compounds, 0.38% hits. inhibition, % at 4.98 µM. CHO BLA complementation NOD2-RIPK2, CCF4 ratio. O43353; in the data active = inhibition above about 21%;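 note: 0% = vehicle only and 100% = reference blocker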
# Neddyl conf – cullin neddylation inhibition, confirmation; shares compounds with Neddyl block; TR-FRET cullin neddylation biochemical assay; calls only at 25 µM; 1,800 compounds, 13% hits; in the data active = inhibition above about 40%;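 note: neddylation substrate is the cullin 1 ring ligase complex with SKP2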
# Starred values were filed as active, the others as inactive; i = inactive; x = not tested or not shown; + = active, no number. Rows were chosen to be rich in hits. Some 1.2% of all compounds tested hit in one or more screens of this group.
SMILES,NPR2 activator,NPR1 activator,TLR4 MyD88 comp,Neddyl block,TLR9-MyD88 block,NOD2-RIPK2 inh,Neddyl conf
CSc1nnc(-c2sc3cc(C(F)(F)F)cnc3c2-c2ccccn2)n1C,2,2,0,42*,8,-10,i
CN(C)CC(=O)N[C@H]1C[C@@H]2O[C@@H](CO)CC[C@@H]2O[C@@H]1CCc1ccc(C2=CCCCC2)cc1,-1,-2,x,x,x,x,x
COc1ccc(CN2CCc3c([nH]c4ccccc34)C2)cc1Br,6,-6,x,41*,13,4,i
COc1ccc(C(NC(=O)C2CCN(CCOc3ccccc3)CC2)c2ccccn2)cc1 (configuration not stated),3,-1,x,1,x,1,x
COc1ccc(CN2C(C(=O)NC3CCCC3)CSCCS2(=O)=O)cc1 (configuration not stated),-3,2,x,x,x,x,x
Cc1ccc(S(=O)(=O)N2CCN(C(=O)COC(=O)/C=C/c3cccc([N+](=O)[O-])c3)CC2)c(C)c1,0,1,x,-47,-3,-3,x
O=C(NC1CCCCN(Cc2cccc(Cl)c2)C1=O)c1ccc(-c2ccccc2)cc1 (configuration not stated),-3,0,x,x,x,x,x
CCCCC(=O)OCC(=O)N1N=C(c2c[nH]c3ccccc23)C(O)C1c1ccc(OC)cc1 (configuration not stated),-1,9,x,45*,5,-1,i
C=CC[C@@]1(c2ccccc2)Oc2ccccc2-c2nc3ccccc3nc21,3,-6,x,x,x,x,x
CC(C)N1Cc2nnn(Cc3ccccc3)c2-c2cc(N3CCCC3)ccc2S1(=O)=O,-14,-10,x,x,x,x,x
COC(=O)Cn1c(CCC(=O)O)ccc1-c1ccccc1,-2,-1,-12,43*,-8,-3,i
Cc1ccc(NS(=O)(=O)c2cccs2)nc1,2,-1,x,41*,7,-8,i
COc1cc(/C=N/NC(=O)CCOc2ccccc2C)cc(Br)c1O,-5,-7,8,43*,13,-11,+
NC(c1csc(Nc2ncccn2)n1)C1CCCCC1 (configuration not stated),3,1,x,-13,x,-12,x
Cc1ccc(NC(=O)C(OC(=O)c2ccc(F)cc2)c2ccccc2)cc1Cl (configuration not stated),-4,4,-2,-7,0,-11,x
COc1ccc(C2C3=C(CC(C)(C)CC3=O)Nc3c2c(=O)[nH]c2nc(C)nn32)cc1 (configuration not stated),-1,0,0,47*,-3,-15,+
CC(C)CN1C(=O)N2CCc3ccccc3C2CS1(=O)=O (configuration not stated),-2,0,x,x,x,x,x
Cc1cc(C)cc(Oc2nc3ccccn3c(=O)c2/C=C(\C#N)C(=O)NC2CCS(=O)(=O)C2)c1 (configuration not stated),-4,-1,x,48*,x,-10,i
CS(=O)(=O)c1ccc(Cl)c(NC(=O)COC(=O)CCCN2C(=O)c3cccc4cccc(c34)C2=O)c1,7,4,x,50*,-6,6,i
O=C(COC(=O)/C=C/c1cccc(F)c1)Nc1cccc(S(=O)(=O)NC2=NCCCCC2)c1,-1,-4,x,-2,4,-4,x
COC(=O)[C@]12CCCCC=C1N(Cc1ccc(OC)cc1)C(=O)[C@@H]2CC(=O)NCC12CC3CC(CC(C3)C1)C2,5,0,x,x,x,x,x
O=C1NC(=O)c2cc3ccccc3cc21,-2,3,x,48*,2,2,+
CCc1ccc(-c2ccc3nnc(SC)n3n2)cc1,0,2,x,35,7,-5,x
CCc1ccc2nc3c(c(C(=O)O)c2c1)CCC3,2,0,-6,-6,2,7,x
CCC(=O)Oc1ccc(C(=O)Nc2ccc3c(c2)C(=O)N(C2CCCCC2)C3=O)cc1,-10,-2,-7,42*,6,-5,i
Cc1cc(=O)oc2c(C)c(OC3CCCCC3=O)ccc12 (configuration not stated),-6,-1,x,44*,-14,11,+
CCCC(C(=O)Nc1ccc2c(C)cc(=O)oc2c1)c1ccccc1 (configuration not stated),-8,-6,x,42*,-2,-3,i
